“And” between values parts separate entries of the source, which are not always exact repeats. Equal entries are not always repeated. The source made the active and inactive calls. Rule for the calls: active = hit-call score of the fitted dose curve at least 0.9, where 1 is the maximum; inactive = score below 0.9.
What was measured:
[1] = read-out: Interleukin-1 alpha (IL1a), IL1A (gene 3552); test: BSK_KF3CT_IL1a: BioMAP Diversity Plus: KF3CT Assay for Interleukin-1 alpha (IL1a) Biomarker Activity (AID 2283070); conditions: primary human keratinocytes with fibroblasts; actives raise or lower the signal
Outline: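 Human keratinocyte plus foreskin fibroblast primary co-culture, sampled 24 h after chemical dosing. IL-1a measured by ELISA; responses fitted bidirectionally against DMSO baseline (negative control), so gain or loss of signal both count.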

[2] = read-out: TIMP metallopeptidase inhibitor 2 (TIMP2), TIMP2 (gene 7077); test: BSK_KF3CT_TIMP2: BioMAP Diversity Plus: KF3CT Assay for TIMP metallopeptidase inhibitor 2 (TIMP2) Biomarker Activity (AID 2283071); conditions: primary human keratinocytes with fibroblasts; actives raise or lower the signal
Outline: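 Human primary keratinocyte/foreskin fibroblast co-culture dosed with chemical and sampled at 24 h. TIMP-2 levels quantified by ELISA; bidirectional fitting against DMSO negative control as baseline.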

[3] = read-out: Transforming growth factor beta 1 (TGFb1), TGFB1 (gene 7040); test: BSK_KF3CT_TGFb1: BioMAP Diversity Plus: KF3CT Assay for Transforming growth factor beta 1 (TGFb1) Biomarker Activity (AID 2283072); conditions: primary human keratinocytes with fibroblasts; actives raise or lower the signal
Outline: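 Human keratinocyte plus foreskin fibroblast primary co-culture, dosed with chemical for 24 h. TGF-b1 quantified by ELISA. Activity fitted bidirectionally against DMSO negative control as baseline.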

[4] = read-out: C-C motif chemokine 2 (Homo sapiens) (UniProt P13500); test: BSK_KF3CT_MCP1: BioMAP Diversity Plus: KF3CT Assay for Monocyte Chemoattractant Protein 1 (MCP1/CCL2) Biomarker Activity (AID 2283073); conditions: primary human keratinocytes with fibroblasts; actives raise or lower the signal
Outline: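 ELISA read-out of MCP-1, 24 h post-dose, in primary human skin keratinocytes co-cultured with fibroblasts. Parallel SRB staining monitors cytotoxicity; changes fitted both directions relative to DMSO.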

[5] = read-out: Matrix Metallopeptidase 9 (MMP9), MMP9 (gene 4318); test: BSK_KF3CT_MMP9: BioMAP Diversity Plus: KF3CT Assay for Matrix Metallopeptidase 9 (MMP9) Biomarker Activity (AID 2283074); conditions: primary human keratinocytes with fibroblasts; actives raise or lower the signal;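 for AC50: MMP9 protein level quantified by ELISA in the co-culture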
Outline: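 Keratinocyte plus foreskin fibroblast human primary skin co-culture was dosed with chemical and MMP-9 was quantified by ELISA 24 h later. Bidirectional curve fitting used DMSO as negative control and activity baseline.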

[6] = read-out: urokinase plasminogen activator (uPA), PLAU (gene 5328); test: BSK_KF3CT_uPA: BioMAP Diversity Plus: KF3CT Assay for urokinase plasminogen activator (uPA) Biomarker Activity (AID 2283075); conditions: primary human keratinocytes with fibroblasts; actives raise or lower the signal
Outline: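 Human keratinocyte plus foreskin fibroblast primary co-culture exposed to chemical for 24 h. uPA levels were quantified by ELISA, and activity was fitted bidirectionally against a DMSO negative-control baseline.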

[7] = read-out: CD40, CD40 (gene 958); test: BSK_LPS_CD40: BioMAP Diversity Plus: LPS Assay for CD40 Biomarker Activity (AID 2283076); conditions: primary human HUVEC with PBMC; actives raise or lower the signal
Outline: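 In the LPS system of human endothelial cells with peripheral blood mononuclear cells, CD40 levels were read by ELISA 24 h post-treatment. Signal changes in either direction were fitted against the DMSO baseline, with parallel SRB protein staining.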

[8] = read-out: E-selectin (Homo sapiens) (UniProt P16581); test: BSK_LPS_Eselectin: BioMAP Diversity Plus: LPS Assay for Eselectin Biomarker Activity (AID 2283077); conditions: primary human HUVEC with PBMC; actives raise or lower the signal
Outline: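 E-selectin ELISA on LPS-stimulated endothelial cell/PBMC co-cultures, read 24 h post-treatment; gains and losses fitted against DMSO. Parallel SRB staining (0.1% SRB after 10% TCA fixation, 560 nm) flags overt cytotoxicity.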

[9] = read-out: Interleukin-8 (IL8), CXCL8 (gene 3576); test: BSK_LPS_IL8: BioMAP Diversity Plus: LPS Assay for Interleukin-8 (IL8) Biomarker Activity (AID 2283078); conditions: primary human HUVEC with PBMC; actives raise or lower the signal
Outline: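 ELISA read-out of IL-8 after 24 h chemical treatment of LPS-activated endothelial/PBMC human primary co-cultures. Changes either up or down relative to DMSO; overt cytotoxicity checked by sulforhodamine B staining in parallel wells.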

[10] = BSK_LPS_SRB: Viability Assessment in the BioMAP Diversity Plus: LPS Assay (AID 2283079); conditions: primary human HUVEC with PBMC;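 note: total protein by sulforhodamine B absorbance as a cytotoxicity measure; measured one day after compound addition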
Outline: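 SRB viability endpoint: cells fixed with 10% TCA, stained with 0.1% SRB, read at 560 nm, 24 h post-dose. HUVEC/PBMC co-culture; signal change in either direction scored relative to DMSO.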

Measured: AC50

E-selectin (Homo sapiens), sequence (P16581 whole entry, looked up): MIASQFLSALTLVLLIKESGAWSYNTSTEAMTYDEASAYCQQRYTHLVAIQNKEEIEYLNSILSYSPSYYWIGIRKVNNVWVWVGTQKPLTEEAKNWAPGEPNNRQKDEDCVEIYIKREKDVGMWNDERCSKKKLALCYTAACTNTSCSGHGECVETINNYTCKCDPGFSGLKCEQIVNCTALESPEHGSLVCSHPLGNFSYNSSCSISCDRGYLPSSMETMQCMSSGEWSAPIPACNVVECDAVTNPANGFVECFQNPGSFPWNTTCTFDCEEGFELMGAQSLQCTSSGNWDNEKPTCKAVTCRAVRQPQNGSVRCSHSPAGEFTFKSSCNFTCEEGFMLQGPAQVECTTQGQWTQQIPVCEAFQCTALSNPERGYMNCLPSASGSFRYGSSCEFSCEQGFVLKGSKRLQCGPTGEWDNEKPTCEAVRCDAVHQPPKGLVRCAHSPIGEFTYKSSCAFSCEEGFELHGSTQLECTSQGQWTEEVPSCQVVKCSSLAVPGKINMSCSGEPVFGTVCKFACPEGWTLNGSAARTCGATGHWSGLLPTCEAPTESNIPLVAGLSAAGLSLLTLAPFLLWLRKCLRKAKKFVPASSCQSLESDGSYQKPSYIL

Cc1cc(O)ccc1Cl
inactive: [1] | [2] | [3] | [4] | [5] | [6] | [7] | [8] | [9] | [10]

Cc1ccccc1[N+](=O)[O-]
inactive: [1] | [2] | [3] | [4] | [5] | [6] | [7] | [8] | [9] | [10]

Nc1ccc(-c2ccc(N)cc2)cc1
inactive: [1] | [2] | [3] | [4] | [5] | [6] | [7] | [8] | [9] | [10]

Cc1ccccc1CO[C@@H]1C[C@@]2(C(C)C)CC[C@]1(C)O2
inactive: [1] | [2] | [3] | [4] | [5] | [6] | [7] | [8] | [9] | [10]

CC(c1ccc(O)cc1)(c1ccc(O)cc1)c1ccc(O)cc1
active: [2] 13.1 µM | [3] 11.4 µM | [4] 20 µM | [5] 25.2 µM | [6] 20 µM | [7] 20 µM | [8] 32.7 µM | [10] 23.9 µM
inactive: [1] | [9]

NS(=O)(=O)C(F)(F)C(F)(F)C(F)(F)C(F)(F)C(F)(F)C(F)(F)C(F)(F)C(F)(F)F
active: [1] 29.4 µM and 43.8 µM and 44.6 µM | [2] 26 µM and 40.7 µM and 44.4 µM | [3] 9.43 µM | [4] 33.4 µM and 48.9 µM and 52.2 µM | [5] 12.2 µM and 19.9 µM and 20.4 µM | [6] 13.5 µM and 20.9 µM and 21.5 µM | [7] 23.9 µM and 39.6 µM and 39.1 µM | [8] 29.7 µM and 54.3 µM and 58.5 µM | [9] 30.1 µM and 45.6 µM and 49.8 µM | [10] 28.9 µM and 44.6 µM and 44.3 µM

Cc1cccc(C)c1N
inactive: [1] | [2] | [3] | [4] | [5] | [6] | [7] | [8] | [9] | [10]

CCSC(=O)N(CC)C1CCCCC1
inactive: [1] | [2] | [3] | [4] | [5] | [6] | [7] | [8] | [9] | [10]

C[C@]12CCC(=O)C=C1CC[C@@H]1[C@@H]2CC[C@@]2(C)[C@H]1CC[C@]2(C)O
inactive: [1] | [2] | [3] | [4] | [5] | [6] | [7] | [8] | [9] | [10]

O=C(N[C@H]1CN2CCC1CC2)c1cc2ccoc2cn1
inactive: [1] | [2] | [3] | [4] | [5] | [6] | [7] | [8] | [9] | [10]

CCCCCCCCOC(=O)c1ccccc1C(=O)OCCCCCCCC
inactive: [1] | [2] | [3] | [4] | [5] | [6] | [7] | [8] | [9] | [10]

CC(C)(O)C(=O)Nc1ccc([N+](=O)[O-])c(C(F)(F)F)c1
inactive: [1] | [2] | [3] | [4] | [5] | [6] | [7] | [8] | [10]

O=S(=O)(O)C(F)(F)C(F)(F)C(F)(F)C(F)(F)F
inactive: [1] | [2] | [3] | [4] | [5] | [6] | [7] | [8] | [9] | [10]

O=C(NC(=O)c1cc(F)c(F)cc1Cl)Nc1cc(F)ccc1N1CCC(C(=O)O)CC1
inactive: [1] | [2] | [3] | [4] | [5] | [6] | [7] | [8] | [9] | [10]

CCCN(CCC)N=O
inactive: [1] | [2] | [3] | [4] | [5] | [6] | [7] | [8] | [9] | [10]

CC(C)(c1ccccc1)c1ccc(O)cc1
active: [1] 31.2 µM | [2] 34.3 µM | [3] 34.5 µM | [4] 34.8 µM | [5] 31.4 µM | [6] 31.5 µM | [7] 32.5 µM | [8] 36.7 µM | [9] 35.3 µM | [10] 33.1 µM

Oc1ccc(Cl)cc1Cl
inactive: [1] | [2] | [3] | [4] | [5] | [6] | [7] | [8] | [9] | [10]

— PubChem BioAssay (EPA / NIEHS)
